About 3,600 (1.2%) of roughly 300,000 compounds were called active. This is one part of a sample in which actives are shown more often than they occur. A number with no mark means an inactive call. Cut-off read from the data, not from the text of the source: active = activation above about 30% (passing the limit was not always enough); inconclusive = no clear call, values can overlap the other calls.

This assay can be described thus: Wnt/beta-catenin pathway activators, primary screen, cell-based, plate reader, single point (AID 743398).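 Note: 0% = neutral control wells and 100% = positive control wells.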 The conditions noted are these: Wnt/beta-catenin reporter cell assay, activator, at 9.35 µM, hits give high values.
Take `Cc1[nH]n(C)c(=O)c1C(=O)c1c(-c2c(Cl)cccc2Cl)noc1C`: the activation is 4.17%.

For `CCCOc1ccc(F)cc1-c1cc(C(=O)Nc2ccc(F)cc2)[nH]n1`, the activation was -2.71%.

Take `O=C(NCC(=O)N(Cc1cccs1)C(C(=O)NC1CCCCC1)c1ccco1)c1cccs1` (stereo unspecified): the activation is 67.7% (active).

In the case of `COc1cc(N=Cc2c(O)c3ccccc3oc2=O)c(OC)cc1Cl`, the activation was -0.517%.

With `Cc1ccc(C(=O)NNC(=O)c2ccc3c(c2)OCCO3)cc1`, the activation is 43.9% (active).

On to `COc1cccc(CNC(=O)[C@H]2CCCN2C(=O)[C@H]2CCCN2C(=O)C2CCCCC2)c1`, for which the activation is 0.974%.

As for `CCOC(=O)c1cccc(NC(=O)CN2C(=O)C3CC=CCC3C2=O)c1` (stereo unspecified), the activation is 0.82%.

With `CN1CCN(CCNC(=O)Nc2ccccc2[N+](=O)[O-])CC1`, the activation is -0.54%.

On to `Cc1ccc(C(=O)Nc2ccn(C)n2)cc1`, for which the activation was 55.8% (active).

`Nc1ncnc2c1ncn2[C@@H]1O[C@H](C(=O)N[C@@H](CCc2ccccc2)C(=O)NCC(=O)N2CCOCC2)[C@@H](O)[C@H]1O`: the activation was -8.65%.

As for `O=C(CSc1ccc([N+](=O)[O-])cn1)Nc1ccc(N2CCOCC2)c(Cl)c1`, the activation was -0.66%.

As to `CN(C)c1ccc(CSc2ccccc2)cc1`, the activation is 2.13%.

For the compound `Cc1ccc2c(c1)N(CC(=O)NCC1CCCO1)C(=O)CO2` (stereo unspecified), the activation is 6.02%.

For the compound `CCOC(=O)c1cccc(NC(=O)CCOc2ccccc2)c1`, the activation was -0.119%.

In the case of `O=C(/C=C/c1ccc(N2CCOCC2)cc1)c1ccccc1`, the activation is 38.7% (active).

Take `CCCCn1nnnc1C(c1ccccc1)N1CCN(c2ccccc2OC)CC1` (stereo unspecified): the activation is 1.03%.

In the case of `CCOc1cc(/C=C2\C(=N)N3N=C(C)SC3=NC2=O)ccc1OCCOc1ccccc1`, the activation is 0.097%.

Turning to `Cc1ccccc1-c1nc(NC(C)C)nc2cc(-c3ccccc3)sc12`, the activation is -8.66%.

For `CCCCCCCCN1C(=O)[C@@H](CC(=O)NCc2ccc(C)o2)C[C@@]2(C(=O)OC)C1=C[C@H](C(C)(C)C)O[C@@H]2C`, the activation was -3.74%.

`C[C@H](CO)N1C[C@H](C)[C@@H](CN(C)C(=O)Nc2ccccc2F)OCc2cn(nn2)CCCC1=O`: the activation was -2.87%.

Regarding `CCC(C)N(C(=O)CSc1ncnc2c1cnn2-c1ccccc1)C1CCS(=O)(=O)C1` (stereo unspecified), the activation was 0.0855%.

Values taken from PubChem BioAssay AID743398 (Broad Institute, 2014).
